Laboratory results as given in PubChem BioAssay (NCI).
This is part of a sample that, as a whole, favours compounds with a hit. Of some 83,000 tested, about 20% had one in any assay.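 Results are percent growth after 48 hours of single-concentration exposure. 100 means growth as in untreated cells, lower positive values show inhibition; negative values down to -100 show cell death.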 Values without a mark were called inactive. Active and inactive are the calls of the source. The calls were made as follows: active = growth percent below 10; inactive = the rest.

Columns and labels:
Experiment in all cases: NCI-60 one-dose screen, 48 h (100 = growth as untreated, 0 = no growth, -100 = all killed)
Settings in all cases: 10 µM unless noted
NCI-H23 lung = tested on: NCI-H23 lung
NCI-H226 lung = tested on: NCI-H226 lung
NCI-H322M lung = tested on: NCI-H322M lung
HOP-62 NSCLC = tested on: HOP-62 NSCLC
NCI-H460 lung = tested on: NCI-H460 lung
HOP-92 NSCLC = tested on: HOP-92 NSCLC
NCI-H522 lung = tested on: NCI-H522 lung
A549/ATCC NSCLC = tested on: A549/ATCC NSCLC
786-0 renal = tested on: 786-0 renal
COLO 205 colon = tested on: COLO 205 colon
DU-145 prostate = tested on: DU-145 prostate
K-562 leukemia = tested on: K-562 leukemia
MALME-3M melanoma = tested on: MALME-3M melanoma
MDA-MB-231 breast = tested on: MDA-MB-231 breast
RXF 393 renal = tested on: RXF 393 renal
SF-268 CNS = tested on: SF-268 CNS
SF-295 CNS = tested on: SF-295 CNS
SF-539 CNS = tested on: SF-539 CNS
UACC-257 melanoma = tested on: UACC-257 melanoma
M14 melanoma = tested on: M14 melanoma

Row | SMILES | growth (NCI-H23 lung) | growth (NCI-H226 lung) | growth (NCI-H322M lung) | growth (HOP-62 NSCLC) | growth (NCI-H460 lung) | growth (HOP-92 NSCLC) | growth (NCI-H522 lung) | growth (A549/ATCC NSCLC) | growth (786-0 renal) | growth (COLO 205 colon) | growth (DU-145 prostate) | growth (K-562 leukemia) | growth (MALME-3M melanoma) | growth (MDA-MB-231 breast) | growth (RXF 393 renal) | growth (SF-268 CNS) | growth (SF-295 CNS) | growth (SF-539 CNS) | growth (UACC-257 melanoma) | growth (M14 melanoma)
1 | Brc1ccc(-c2csc(Nc3ccccn3)n2)cc1 | 58.8% | 73% | 95.2% | 85.4% | 91.5% | 73% | 78.2% | 91.3% | 88.5% | 107% | 109% | 57.1% | 76.3% | 86.3% | 118% | 115% | 99.9% | 102% | 105% | 96.9%
2 | CC(=O)Nc1ccc(S(=O)(=O)Nc2cccc(-c3nc(-c4ccc(NC(=O)c5cccnc5)cc4Cl)no3)c2)cc1 | 42.1% | 57.9% | 41.6% | 34.9% | 18% | 32.1% | 11.2% | 44.2% | 41.7% | 21.7% | 54.6% | 18.9% | 59.7% | 47.5% | 76.5% | 48.2% | 42.2% | 7.87% (active) | 35% | 27.1%
3 | COc1ccc(/C=C/c2nc(-c3n[nH]c(=O)n3-c3ccccc3)c3ccccc3n2)cc1 | 94.8% | 93.5% | 93.7% | 95.8% | 100% | 101% | 85.6% | 99.9% | 94% | 105% | 102% | 95.7% | 94.3% | 94.5% | 101% | 97.3% | 99.6% | 101% | 106% | 94.1%
4 | O=C(C(=O)c1ccc2c(c1)OCO2)c1ccc2c(c1)OCO2 | 111% | 99.9% | 122% | 101% | 96.6% | 101% | 102% | 99.1% | 109% | 109% | 111% | 108% | 104% | 100% | 105% | 99% | 120% | 114% | 87.8% | 101%
5 | CC1CCNC(C)C1 (stereo not given) | 104% | 95.7% | 109% | 104% | 105% | 76.3% | 103% | 112% | 106% | 105% | 110% | 108% | 110% | 107% | 108% | 104% | 103% | 99% | 110% | 102%
6 | COc1ccc(-n2nc(C)c3c(Nc4ccc(NC(=O)Nc5cc(C(F)(F)F)ccc5F)cc4)ncnc32)cc1 | 32.7% | 73.8% | 11% | -38.6% (active) | 13.7% | 32.9% | -12% (active) | 22.9% | 11.3% | 15.2% | 63.6% | 6.88% (active) | 38.9% | -9.99% (active) | -13.2% (active) | 42.6% | -32.1% (active) | 16.8% | 45% | -29.6% (active)
7 | COc1cc(-c2nc3ccccc3[nH]2)ccc1OCC(=O)N=Nc1c(O)[nH]c2ccc(Cl)cc12 | -42.4% (active) | 103% | -7.85% (active) | -61.5% (active) | -75.8% (active) | -36.2% (active) | -43.4% (active) | 35.6% | -79.9% (active) | -48.5% (active) | -37.8% (active) | -25.4% (active) | -66.9% (active) | -87.4% (active) | -56.5% (active) | -72.9% (active) | -68.8% (active) | -83.9% (active) | -18.7% (active) | -71.7% (active)
8 | N#Cc1c(-c2ccc(Cl)cc2)nc(N/N=C/c2cccc(Br)c2)nc1N1CCOCC1 | 98.3% | 92.3% | 90.6% | 90.9% | 87% | 71.2% | 91.1% | 80.4% | 61.8% | 44% | 59.3% | 12.6% | 133% | 103% | 56.2% | 89.2% | 91.5% | 78.8% | 71.6% | 62.4%
